Screens from PubChem BioAssay.
JMJD2A Tudor: JMJD2A Tudor domain (human) inhibition. O75164. AlphaScreen JMJD2A-Tudor / H3K4me3 peptide binding. AID 504339. Potency, µM (titrated, usually from 114 µM), inactives show at the top dose activity change, negative = inhibition, hits mostly inhibitors. hit rate 4.4% among 390,000; further: on the % scale 0 is the no-effect control and ±100 the full control effect; nearly all actives have a fitted effect of over 50% in size
HP1b chromo inh: blocks HP1-beta chromodomain binding to methylated histone tails; AlphaScreen HP1-beta / biotin-H3K9me3 peptide binding; hit rate 0.56% among 390,000; AID 540317; Potency, µM (titrated, usually from 114 µM), for inactives: at the top dose activity change, negative = inhibition, usual class: inhibitors; further: nearly all actives have a fitted effect of over 70% in size
Target sequence (P83916 whole entry, looked up): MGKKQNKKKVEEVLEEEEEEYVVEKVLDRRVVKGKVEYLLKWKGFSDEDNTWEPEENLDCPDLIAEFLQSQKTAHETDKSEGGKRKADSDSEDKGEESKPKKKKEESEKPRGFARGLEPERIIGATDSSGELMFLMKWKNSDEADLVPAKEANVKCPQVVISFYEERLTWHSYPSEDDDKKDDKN
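AlphaScreen: HP1-beta (50 nM) preformed 30 min with biotin-H3(1-18)K9me3 peptide (50 nM) in PBS pH 7.4, 0.01% Tween-20. Compound added for 30 min at RT, then streptavidin donor/nickel chelate acceptor beads (10 ug/mL) for 30 min.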
G9a block: inhibitors of human histone lysine methyltransferase G9a | Q96KQ7 | G9a H3K9 monomethylation, AlphaScreen, 2 h | Potency, µM (top dose mostly 102 µM), without a hit: at the highest dose activity, negative = inhibition, usual class: inhibitors | hit rate 8.8% among 350,000 | AID 504332; further: on the % scale 0 is the no-effect control and ±100 the full control effect; nearly all actives have a fitted effect of over 75% in size
Target sequence (Q96KQ7 913-1193 limits assumed): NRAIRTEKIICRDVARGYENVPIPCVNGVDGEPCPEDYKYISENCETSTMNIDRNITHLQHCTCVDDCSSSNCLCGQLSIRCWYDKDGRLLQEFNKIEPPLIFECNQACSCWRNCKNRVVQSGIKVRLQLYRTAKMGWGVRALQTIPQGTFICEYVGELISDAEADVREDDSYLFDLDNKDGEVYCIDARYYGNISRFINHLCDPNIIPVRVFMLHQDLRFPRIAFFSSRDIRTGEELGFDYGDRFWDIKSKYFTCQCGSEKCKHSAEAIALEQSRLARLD
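Chemiluminescent proximity detection of H3K9 monomethylation, read after 10 min bead incubation in the dark. Reaction: 20 nM G9a, 500 nM biotin-H3K9 peptide, 20 uM SAM cofactor, 2 h, room temperature, following 15 min enzyme-compound preincubation.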
BAZ2B inh: blocks human BAZ2B; Q9UIF8; Potency, µM (series often up to 114 µM), inactives show at the top dose activity change, negative = inhibition, usual class: inhibitors; AlphaScreen BAZ2B-H3K14Ac peptide displacement; AID 504333; hit rate 4.4% among 360,000; further: on the % scale 0 is the no-effect control and ±100 the full control effect; nearly all actives have a fitted effect of over 60% in size
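Protein-peptide AlphaScreen: BAZ2B 50 nM, b-H3K14Ac 50 nM, 1x PBS pH 7.4 + 0.01% Tween-20. Preincubation 30 min RT; cpd 30 min RT (top 110 uM); beads 20 min RT, light-protected.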
PLK1 PBD block: inhibitors of human PLK1 polo-box domain binding. P53350. Plk1 PBD binding of FITC phosphopeptide, fluorescence polarization. Potency, µM, for the others: max response, negative = inhibition, usual class: inhibitors. hit rate 2.8% among 360,000; further: series mostly up to about 57 µM; on the % scale 0 is the no-effect control and ±100 the full control effect; nearly all actives have a fitted effect of over 65% in size
Sfp PPTase inh: inhibitors of Bacillus subtilis Sfp phosphopantetheinyl transferase; Q9F4F7; Biochemical Sfp PPTase activity, qHTS; Potency, µM, for inactives: largest response in the series, negative = inhibition, hits mostly inhibitors; hit rate 3.5% among 310,000; AID 1490;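 further: the enzyme is Sfp with the accession as filed and its product quenches rhodamine fluorescence; 0% = enzyme reaction without inhibitor and -100% = no enzyme wells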
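Fluorescence-quenching assay with 15 nM Sfp, 5 uM rhodamine-CoA and 12.5 uM BHQ-2-labelled ybbR peptide in pH 7.6 Hepes/MgCl2 buffer. Enzyme was pre-incubated with compound for 15 min at room temperature. Rate was taken from the 30-min fluorescence change (525/598 nm).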
* hit, by the source's call; ? = inconclusive; . = no result given; ! = not active in a repeat; [ ] = remark or other dose. In the library only some 12% were active in any assay of this set; here they are far more common. The call rests on the fitted dose curve; in most records, active means well fitted curve in the direction sought with a large enough effect; inconclusive means small, poorly fitted or top-dose-only effect, or another doubt; inactive means no such curve, though single readings can be large; an effect the other way counts as inactive or inconclusive. Potency means the concentration at half of the fitted maximal effect.

SMILES | JMJD2A Tudor | HP1b chromo inh | G9a block | BAZ2B inh | PLK1 PBD block | Sfp PPTase inh
Cc1cccnc1NC(=S)NCCc1ccccc1 | 20µM* | ? | 0.71µM* | 35µM* | -17% | 40µM*
Oc1ccc(/C=C/c2cc(O)cc(O)c2)cc1 | -27% | 15% | 7.9µM*! | -27% | -9% | 6%
COc1ccc(NC2C=CS(=O)(=O)C2)c(OC)c1 (stereo not given) | -28% | 7% | 6%[2.33 µM] | 10% | -16% | 79µM*
CC1(NC(=O)c2cc(-c3cccs3)nn2-c2ccccc2)CCS(=O)(=O)C1 (stereo not given) | -17% | 7% | -7% | 13% | -6% | .
O=c1cc[nH]c(=S)[nH]1 | . | . | -4%[2.33 µM] | . | . | 45µM*
Cc1cc(O)c2ccccc2c1O | . | . | ? | . | . | -8%
COC(=O)c1sccc1NC(=O)c1cc(-c2cccc(C)c2)nc2ccccc12 | -11% | 18% | 6% | 11% | -11% | 16µM*
Cc1ccc(NC(=O)CN2C(=O)N/C(=C\c3cccn3-c3cccc(C(=O)O)c3)C2=O)cc1 | 22µM* | 71µM* | 8.9µM* | 10µM* | ? | 40µM*
CCn1c(Cc2cccn2C)nnc1SCC(=O)c1ccc(C)cc1 | ? | -20% | ? | 50µM* | -24% | -7%
Cc1c(P(=S)(c2ccccc2)c2ccccc2)c2ccccc2n1C/C=C/c1ccccc1 | -2% | . | . | . | . | .
O=C(N/N=C/C(Br)=C\c1ccccc1)c1n[nH]c2c1CCC2 | -23% | 6% | ? | -4% | -5% | 28µM*
CN1C(=O)/C(=C/C=C2\SCCN2C)N(C)C1=S | -22% | ? | 40µM* | -35% | 40% | -12%
Cc1ccc(S(=O)(=O)NCC(=O)Nc2cccnc2)cc1C | -3% | 11% | . | . | -2% | .
CCOC(=O)c1c[nH]c(=S)n(-c2ccccc2)c1=O | -18% | 65% | 24%[2.33 µM] | 6% | 3% | .
COc1c(N2CCN[C@H](C)C2)c(F)cc2c(=O)c(C(=O)O)cn(C3CC3)c12 | -17% | 10% | . | 0% | ? | 3%
COc1cc(-c2nc(CN3CCN(c4ncccn4)CC3)c(C)o2)ccc1F | -14%[57.1 µM] | 21% | ? | -31% | -1% | 19%
Nc1nc(SCC(=O)NCCO)nc2sc3c(c12)CCCC3 | -17%[11.4 µM] | -7% | 18% | -14% | 24µM* | 22%
CCCCCCCCCCC1=C(C)C(=O)C(OC)=C(OC)C1=O | . | . | 5µM* | . | . | -16%
Cc1ccc2nc(-c3ccc(NC(=O)COC(=O)c4ccc(Br)o4)cc3)sc2c1 | -10% | 30% | -1%[59 µM] | -2% | -1% | 24%
O=C(CN1CCN(S(=O)(=O)c2ccccc2F)CC1)N1CCc2ccccc2C1 | 0.79µM* | -26% | . | . | -6% | .
COc1ccc(-c2csc(NC(=O)C3=COCCO3)n2)cc1OC | -23% | 7% | 56µM* | ? | -21% | .
COC(=O)CCCN1C(=O)c2cccc3cccc(c23)C1=O | -9% | 47% | 49% | 45µM* | -10% | 2%
COc1cn(-c2ccccc2)nc1C(=O)Nc1ccccc1 | -9% | 2% | 50µM* | -5% | -2% | -4%
Cc1ccc([C@@H]2CC=C(C(=O)O)[C@H](c3ccc(F)cc3)N2S(=O)(=O)c2ccc(C)cc2)cc1 | -18% | 30% | -20%[2.33 µM] | 5% | -20% | .
COc1ccc(CC(=O)NCc2nnc(SCC(=O)c3ccc(OC)cc3)n2C)cc1 | -11% | 44% | -26% | -3% | 5% | 16%
SMILES | JMJD2A Tudor | HP1b chromo inh | G9a block | BAZ2B inh | PLK1 PBD block | Sfp PPTase inh
CCOc1ccc2nc(SC3CC(=O)N(c4ccc(OC)cc4OC)C3=O)sc2c1 (stereo not given) | -22% | 34% | 32µM* | -22% | -5% | -1%
S=c1[nH]nc(COc2ccccc2)n1/N=C/c1cccc(Cl)c1Cl | ? | -6% | ? | -19% | ? | -2%
COc1ccc(Cn2c(SCc3ccc(C(=O)NC4CCCCC4)cc3)nc3ccncc32)cc1 | -21% | 12% | -20%[59 µM] | -36% | . | .
O=S(=O)(c1ccc2c(c1)OCCO2)N1CCN(S(=O)(=O)c2ccc3nc(Cl)c(Cl)nc3c2)CC1 | -6% | . | . | . | . | .
CC(C)OC(=O)CC(=O)CSc1nc2c(cc1C#N)CCCC2 | 1% | 81% | ? | 31% | -12% | -18%
CCNc1ncc2ncc(=O)n(C3CC3)c2n1 | . | . | 16%[0.501 µM] | . | . | 11%
O=C(Nc1cccc(-c2cn3c(n2)SCC3)c1)c1ccc(Br)o1 | -12% | 25% | 7.9µM* | 56µM* | -7% | 14%
Cc1nc(C)c(C(=O)OCC(=O)NCCc2ccc(F)cc2)s1 | -18% | 16% | 40µM* | 7% | -17% | .
CCn1nc(-c2ccccc2)c(-c2ccccc2)c(C(=O)Nc2ccc(S(N)(=O)=O)cc2)c1=O | -27% | 5% | ? | -17% | . | .
COc1ccc(CNCc2ccccc2C(F)(F)F)cc1 | 28µM* | ? | 8.9µM* | 79µM* | -8% | -22%
CCNc1nc(NCC)n2c(SCC(=O)c3ccccc3Cl)nnc2n1 | -12% | 42% | ? | -17% | -13% | 12%
Clc1ccc(Cl)c(-c2nn3c(COc4ccccc4)nnc3s2)c1 | ? | ? | 1.8µM* | 5% | 5.3µM* | 14µM*
N#CC1=C(N)NC(SCC(=O)O)=C(C#N)C12CCCC2 | -14% | 9% | 35µM* | 10% | -14% | 56µM*
CCOC(=O)c1c(C)oc2nc(C)nc(N3CCN(c4ccc(C(C)=O)cc4)CC3)c12 | -2% | 32% | -4%[59 µM] | 11%[57.1 µM] | . | .
COc1cc(C(C2=C(O)CC(C)(C)CC2=O)C2C(=O)CC(C)(C)CC2=O)cc(OC)c1OC (stereo not given) | -29%[57.1 µM] | -1% | ? | ? | 19µM* | 50µM*
COC1(OC)N=C(N)C2(C#N)C(c3ccc4c(c3)OCO4)C12C#N (stereo not given) | -30% | 1% | 50µM* | ? | -10% | 9%
CCOC(=O)C1(CCCc2ccccc2)CCN(Cc2ccn[nH]2)CC1 | -20% | 5% | 50µM* | -18% | -9% | 6%
COc1ccc(Br)c(C(=O)N(C)CC(=O)Nc2ccc(N3CCOCC3)cc2)c1 | -16% | 4% | 20µM* | 1% | -7% | .
COc1ccc(/C=C(\CC(=O)O)c2nc3ccccc3o2)cc1 | -6% | 24% | 2% | -6% | 3% | -12%
